Molecules are shown by their SMILES. The whole screen tested about 290,000 compounds, of which about 3,000 (1%) were called active. Many of the other results were omitted from the sample, so actives are more common in it than they were. Unmarked numbers belong to inactive results. No stated cut-off is given here; in the data, active means inhibition mostly above about 36% (no sharp cut-off); inactive means mostly below about 34%.

This test in a line: NOD1 signaling inhibitors, primary screen, cell-based, luminescence, uHTS (AID 1578).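 Further: HEK-293T reporter cells stimulated with the NOD1 agonist gamma-tri-DAP.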 The settings on record: NOD1-driven NF-kB luciferase reporter cells, at 4 µM, stronger effect = higher value. Background: Reporter assays use an easily measured gene product as a stand-in for the process of interest.
A word on the inhibition: it is the relative decrease from the control value, in per cent. Consider `CCOC(=O)N1CCc2c(sc(NC(=O)C3=COCCO3)c2C(N)=O)C1`, for which the inhibition was -29.7%.

Consider `CC1(C)CC(=O)/C(=C(\O)CCCN2C(=O)c3ccccc3C2=O)C(=NCCO)C1`, for which the inhibition is -17.2%.

For `CC1CN(c2nc3c(c(=O)n(C)c(=O)n3C)n2Cc2c(F)cccc2Cl)CC(C)O1` (configuration not stated), the inhibition is -14.7%.

Turning to `O=C(Nc1cn(-c2ccccc2)nc1-c1ccc(Cl)cc1)c1ccccc1`, the inhibition is -1.1%.

`COc1ccc(S(=O)(=O)Cc2ccc(C(=O)NCc3ccc(C)cc3)o2)cc1`: the inhibition is -23.8%.

Regarding `O=C1CC(c2nc3ccccc3[nH]2)CN1Cc1ccccc1` (configuration not stated), the inhibition is -15%.

In the case of `CC1CCN(CCCNC(=O)c2ccc3c(Cl)c4c(nc3c2)CCCC4)CC1`, the inhibition was 0.2%.

On to `Cc1ccc(/C=C2\C(=O)Nc3ccccc32)o1`, for which the inhibition is -9.5%.

`O=C(Nc1ccc(Cl)cc1)Nc1cc([N+](=O)[O-])ccc1F`: the inhibition is 30.3%.

`COc1ccc2[nH]c(C(=O)Nc3ncc(C)cc3Br)cc2c1`: the inhibition is 1.8%.

Regarding `C/C(=N\NC(=O)c1ccccc1O)c1cccs1`, the inhibition was 69.7% (active).

For `CCOC(=O)c1ccc(NC(=O)CSc2nc(N)c(NC(=O)c3ccc(Br)o3)c(=O)[nH]2)cc1`, the inhibition is -26.5%.

For the compound `COc1ccc(CCNC(=O)CSc2nc3c(c(=O)n(C)c(=O)n3C)n2C)cc1OC`, the inhibition is -28.4%.

Regarding `COCCNC(=O)CCCC(=O)NCCOC`, the inhibition is -16.8%.

As for `COc1ccc(CCNc2oc(COc3ccc(F)cc3)nc2C#N)cc1`, the inhibition was -48.1%.

Turning to `Cc1onc(-c2ccccc2)c1C(=O)c1c[nH]c(C(=O)NCCCN2CCOCC2)c1`, the inhibition is -7.9%.

In the case of `COc1ccc(/C=N/Nc2nc(C(=O)O)cs2)cc1`, the inhibition is -35.9%.

For the compound `CN(Cc1nc2ccccc2[nH]1)Cc1nc(CC2CC2)no1`, the inhibition was -48.9%.

In the case of `CN(C)CCN(C(=O)c1ccc(N2C(=O)CCC2=O)cc1)c1nc2cc3c(cc2s1)OCO3`, the inhibition was -20.4%.

Turning to `CCOc1cc(Cl)c(NC(=O)CC)cc1OCC`, the inhibition was -18.6%.

As to `CCOc1cc(C(c2c(C)[nH][nH]c2=O)c2c(C)[nH][nH]c2=O)cc(Cl)c1O`, the inhibition was 7.7%.

On to `Cc1csc(NC(=O)c2ccc(C(=O)Nc3nc(C)cs3)cc2)n1`, for which the inhibition is 2.7%.

For the compound `NC(=S)NN=C1c2cc(OCCN3CCOCC3)ccc2-c2ccc(OCCN3CCOCC3)cc21`, the inhibition is 42.8% (active).

As to `Cc1c(NC(N)=O)c(=O)n(-c2ccccc2)n1C`, the inhibition is 54.9% (active).

For the compound `Cc1ccccc1NC(=O)CSc1nc(N)c2c3c(sc2n1)CSC(C)(C)C3`, the inhibition is -19.5%.

On to `Nc1ccccc1C#Cc1ccccc1`, for which the inhibition is -30.1%.

On to `N/C(=N\NC(=O)c1sccc1OCc1ccc(Cl)cc1Cl)c1ccccn1`, for which the inhibition is -6%.

Turning to `COc1ccc(OCC(=O)NCCCn2ccnc2)cc1`, the inhibition was 9.1%.

For `Cn1c(N/N=C/c2cccs2)nc2c1c(=O)n(Cc1ccccc1)c(=O)n2C`, the inhibition was -22.5%.

Turning to `C=CCNC(=O)/C(C#N)=C/c1ccc2c(c1)OCCO2`, the inhibition was -33.6%.

Take `CCCCC(=O)Nc1ncc([N+](=O)[O-])s1`: the inhibition is -10.8%.

For the compound `N#C/C(=C(/O)COC(=O)c1ccc(Cl)c(S(=O)(=O)N2CCOCC2)c1)c1nc2ccccc2[nH]1`, the inhibition is 17.7%.

With `COc1ccc(-n2c(=O)c(CCC(=O)N(C)Cc3ccccc3C)nc3ccccc32)cc1`, the inhibition is -8.4%.

Turning to `CC1=Nc2cc(C(=O)NCC3CCCO3)ccc2Sc2ccc(Br)cc21` (configuration not stated), the inhibition is 8.4%.

As to `Cc1cc(NC(=O)c2cccnc2)ccc1NC(=O)c1ccco1`, the inhibition is -65.2%.

Take `O=C(Nc1ccccc1)NC1CS(=O)(=O)CC1O` (configuration not stated): the inhibition was -16.3%.

With `COCC(C)N1CCC(n2nccc2NC(=O)CCCc2ccccc2)CC1` (configuration not stated), the inhibition is -1.8%.

On to `CC1CN(C(=O)CN2C(=O)c3ccccc3C2=O)CC(C)O1` (configuration not stated), for which the inhibition was -11.2%.

For `CN(C)c1ccc(NC(=O)c2cnsn2)cc1`, the inhibition was 65.7% (active).

As for `COc1ccc(C(=O)CSc2n[nH]c(N)n2)cc1`, the inhibition is -10%.

For `O=C(NCc1nc(-c2ccc(C(F)(F)F)cc2)no1)Nc1ccc(OC(F)(F)F)cc1`, the inhibition was 5.1%.

As for `CO/N=C(/CS(=O)c1ccc(Br)cc1)c1ccc(OC)cc1` (configuration not stated), the inhibition was -16%.

For `COC(=O)C(Cc1ccccc1)NC(=O)c1cccc(S(=O)(=O)N(C)C)c1` (configuration not stated), the inhibition is -41.3%.

Regarding `Cc1ccc(N/N=C2\CS(=O)(=O)N(C)c3ccsc32)cc1`, the inhibition was 58.9% (active).

Consider `CCC/C(O)=C1\C(=O)CCCC1=NCCc1c(C)[nH]c2ccc(C)cc12`, for which the inhibition was -7.7%.

For `CC1(C)Cc2ccccc2C2=NNC(=O)C2=N1`, the inhibition was 41.8% (active).

Take `O=C(Cc1ccc(Br)c2ccccc12)N/N=C/c1ccccn1`: the inhibition is 7.4%.

On to `O=C1c2ccc(Oc3ccc([N+](=O)[O-])cc3)cc2C(=O)N1CCO`, for which the inhibition was -16.9%.

For the compound `Cc1ccc(C)c(NS(=O)(=O)c2csc(C(N)=O)c2)c1`, the inhibition was -9.7%.

Regarding `O=C(c1nc2ccc(Cl)cn2c1CN1CCC[C@H]1CO)N1CCCCCCC1`, the inhibition is -22%.

With `CCCCc1n[nH]c2c1/C(=N/O)CC(C)(C)C2`, the inhibition is -12.1%.

Take `COC(=O)C1C2C=CC3(CN(c4cccc(C)c4)C(=O)C13)O2` (configuration not stated): the inhibition is -25.9%.

For `Cc1[nH]c(=S)[nH]c(=O)c1CCCO`, the inhibition was -25.6%.

`Cc1ccc(C(=O)NC2CCc3ccccc3C2=O)cc1` (configuration not stated): the inhibition was -47.4%.

As to `C=CCN(CC=C)C(=S)NC(=O)c1ccc(C)c(Br)c1`, the inhibition was 108% (active).

`O=C(CC1C(=O)NCCN1Cc1ccc(-c2ccccc2)cc1)NCCCn1cccn1` (configuration not stated): the inhibition was -27.9%.

On to `S=C(Nc1ccc(Nc2ccccc2)cc1)Nc1ccccn1`, for which the inhibition is 74.1% (active).

For the origin of these results see PubChem BioAssay AID1578 (Sanford-Burnham Center for Chemical Genomics, 2009).
